Measured values reported in PubChem BioAssay (NCATS).
Values joined by “and” are separate entries in the source; they are usually repeats but may differ in a detail not shown here. Identical values can stand only once. Values without a mark were called inactive. Inconclusive results are not listed. Where a call stands in place of a potency, no number is given. Active and inactive are the calls of the source. Unless noted, the call rests on the fitted dose curve; in most records, active means well fitted curve in the direction sought with a large enough effect; inconclusive means small, poorly fitted or top-dose-only effect, or another doubt; inactive means no such curve, though single readings can be large; an effect the other way counts as inactive or inconclusive.

Key:
[1] = biological target: Cytochrome P450 3A4 (Homo sapiens) (UniProt P08684); assay: qHTS Assay for Inhibitors and Substrates of Cytochrome P450 3A4 (AID 884); further: nearly all actives have a fitted effect of over 50% in size; further: potency means the concentration at half of the fitted maximal effect
Outline: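 20 nM human CYP3A4 with 25 uM Luciferin-PPXE (at KM) in 200 mM KPO4, preincubated 10 min with compound; NADPH regeneration started a 60 min RT reaction. Luciferin detected by luminescence, normalized to 57 uM ketoconazole as full inhibition.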

[2] = Cell Viability - BJ (AID 421; calls by dose curve;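 further: potency means the concentration at half of the fitted maximal effect; cells exposed to compound for 40 hours at 37 °C before readout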); settings: BJ fibroblast viability, qHTS
Outline: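 Cytotoxicity in human BJ foreskin fibroblasts is scored as loss of cellular ATP after a 40-hour exposure, measured by luciferase luminescence. Controls are DMSO and 100 uM tamoxifen.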

[3] = Cell Viability - HepG2 (AID 433; calls by dose curve;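 further: potency means the concentration at half of the fitted maximal effect; potency for ATP loss meaning cytotoxicity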); settings: qHTS
Outline: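 Read-out is luciferase-based quantitation of cellular ATP as a measure of viable HepG2 cells after 40 h treatment at 37 °C. Signal decrease is scaled between DMSO-only and 100 uM tamoxifen controls, with AC50 fitted by the Hill equation.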

[4] = Cell Viability - MRC5 (AID 434; calls by dose curve;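 further: potency means the concentration at half of the fitted maximal effect; cells exposed to compound for 40 hours at 37 °C; potency reflects cytotoxicity seen as loss of intracellular ATP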); settings: MRC5 lung fibroblast viability, qHTS
Outline: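 MRC5 normal human lung fibroblasts (1500/well) were treated with compounds for 40 hr at 37 °C in complete medium, and viable cells were measured as intracellular ATP by CellTiter-Glo luminescence. AC50 came from Hill fits, normalized to DMSO and 100 uM tamoxifen.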

[5] = Cell Viability - SK-N-SH (AID 435; calls by dose curve;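 further: potency means the concentration at half of the fitted maximal effect; compound exposure lasted 40 h at 37 °C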); settings: SK-N-SH neuroblastoma cell viability qHTS
Outline: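 Luminescent ATP signal served as the viability read-out after 40 hours of compound treatment of human neuroblastoma SK-N-SH cells. Concentration-response data, scaled between DMSO and 100 uM tamoxifen, gave AC50 values by standard Hill modeling.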

[6] = Cell Viability - HUV-EC-C (AID 542); further: nearly all actives have a fitted effect of over 35% in size
Outline: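 Decrease in cellular ATP, quantified by luciferase luminescence, reflects toxicity in normal human vascular endothelial HUV-EC-C cells given compound for 40 hr in complete culture medium. Values are AC50s from concentration-response curves.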

[7] = Cell Viability - SH-SY5Y (AID 544); settings: SH-SY5Y neuroblastoma cell viability; viability change, negative = cytotoxic: at 92.2 µM (top of the series); further: nearly all actives have a fitted effect of over 55% in size
Outline: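 Cytotoxicity is scored as a concentration-dependent fall in intracellular ATP in human SH-SY5Y cells treated 40 hr in complete culture medium. Potency is expressed as AC50 from a Hill equation fit.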

[8] = Cell Viability - Renal Proximal Tubule (AID 545); settings: renal proximal tubule cells viability; at 91.7 µM (top of the series), primary cells of rat origin unless noted; further: nearly all actives have a fitted effect of over 40% in size
Outline: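 Luminescent ATP signal (CellTiter-Glo) served as the viability read-out after 40 hr compound exposure of freshly isolated rat proximal tubule cells at 37 °C. Concentration-dependent ATP loss was fitted with the Hill equation to give AC50.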

[9] = Cell Viability - Mesenchymal (AID 546);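 further: cells exposed to compound for 40 hours before reading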
Outline: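 Normal human renal glomerulus-derived kidney mesenchymal cells, 1000 per well in complete medium, were treated with compounds for 40 hr at 37 °C. Viability was read as intracellular ATP by CellTiter-Glo luminescence; AC50 values came from Hill-equation fits of qHTS concentration-response data.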

[10] = Cellular Toxicity (caspase-3) HepG2 (AID 654);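 further: cells exposed to compound for 16 hours before reading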
Outline: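 qHTS, HepG2, 1500 cells/well, complete medium; cpd 16 h 37 °C; Caspase-Glo 3/7, 20 min RT; lum. Norm: DMSO vs 100 uM tamoxifen; AC50 Hill fit.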

[11] = Cellular Toxicity (caspase-3) HUV-EC-C (AID 656)
Outline: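 qHTS; HUV-EC-C, 1000 cells/well; 5 hr settle, 16 hr cmpd, 37°C; Caspase-Glo 3/7, 20 min RT; luminescence. Norm: DMSO = 0%, tamoxifen 100 uM = 100%. Hill-fit AC50.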

[12] = Cellular Toxicity (caspase-3) SHSY5Y (AID 657);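 further: cells exposed to compound for 16 hours at 37 °C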
Outline: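 qHTS, SH-SY5Y, 1500 cells/well, 5 h pre-incubation 37 °C; compound 16 h 37 °C; Caspase-Glo 3/7 1 h RT; luminescence. Norm.: DMSO = 0, 10 uM staurosporine = 100%. Hill fit → AC50.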

[13] = Cellular Toxicity (caspase-3) BJ (AID 658);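 further: cells exposed to compound for 16 hours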
Outline: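 Luminescent aminoluciferin-substrate cleavage reports caspase 3/7 activity in normal human BJ fibroblasts after 16 hr compound exposure at 37 °C. Normalized to DMSO (basal) and 10 uM staurosporine (100%); AC50 from Hill fit of concentration-response.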

[14] = Cellular Toxicity (caspase-3) MRC-5 (AID 659)
Outline: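 Luminescence from caspase-cleaved aminoluciferin substrate (Caspase-Glo 3/7, 1 hr RT) reports caspase 3/7 activity in MRC-5 lung fibroblasts after 16 hr compound exposure. Normalized to DMSO basal and 10 uM staurosporine as 100%; AC50 from Hill fits.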

[15] = Cellular Toxicity (caspase-3) Mesangial (AID 660);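 further: combined caspase 3 and 7 activity read by Caspase-Glo luminescence; cells exposed to compound for 16 h before the caspase read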
Outline: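 Concentration-response qHTS: compound-induced rise in caspase 3/7 luminescence in human mesangial cells after 16 h, normalized to DMSO and 100 uM tamoxifen controls.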

[16] = Cellular Toxicity (caspase-3) SK-N-SH (AID 661);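 further: cells exposed to compound for 16 hours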
Outline: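 Caspase 3/7 activation is measured as a luminescence increase from aminoluciferin released by substrate cleavage in SK-N-SH cells after 16 hr compound treatment; values are AC50 from concentration-response curves.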

[17] = Cellular Toxicity (caspase-3) Renal Proximal Tubule (AID 667); settings: renal proximal tubule cells; at 91.7 µM (top of the series), primary cells freshly taken from rat, solvent-only wells 0%, staurosporine 100% unless noted;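 further: cells exposed to compound for 16 hours at 37 °C before detection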
Outline: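 AC50 derived by standard Hill fit of concentration-response data, normalized between DMSO basal and 10 uM staurosporine as 100% stimulation. Cells: primary rat kidney proximal tubule, 16 h treatment at 37 °C.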

[18] = qHTS Assay for Identification of Small Molecule Inducers of Hypoxia Response (AID 2120; active means well fitted curve in the direction sought with a large enough effect in the signal ratio, with a control signal flat, not every such curve was filed as active; the % refers to the signal ratio)
Outline: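 Induction of beta-lactamase reporter activity was measured in CellSensor HRE-bla ME-180 cells after 17 h compound treatment at 37 degrees C, using CCF4 substrate and the 460nm/530nm emission ratio to derive AC50 values.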

[19] = biological target: Peroxisome proliferator-activated receptor alpha (Homo sapiens) (UniProt Q07869); assay: qHTS assay for small molecule agonists of the peroxisome proliferator-activated receptor alpha (PPARalpha) signaling pathway (AID 651778); settings: PathHunter PPARalpha complementation, chemiluminescence, 6 h; active compounds read high
Outline: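 Cells plated at 2,000/well and held overnight at 37 C, 5% CO2, then compound added by pin tool for 6 hr; after PathHunter detection reagent and 60 min at room temperature, chemiluminescence from enzyme complementation was read.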

Chain of Peroxisome proliferator-activated receptor alpha (Homo sapiens) (Q07869 whole entry, looked up): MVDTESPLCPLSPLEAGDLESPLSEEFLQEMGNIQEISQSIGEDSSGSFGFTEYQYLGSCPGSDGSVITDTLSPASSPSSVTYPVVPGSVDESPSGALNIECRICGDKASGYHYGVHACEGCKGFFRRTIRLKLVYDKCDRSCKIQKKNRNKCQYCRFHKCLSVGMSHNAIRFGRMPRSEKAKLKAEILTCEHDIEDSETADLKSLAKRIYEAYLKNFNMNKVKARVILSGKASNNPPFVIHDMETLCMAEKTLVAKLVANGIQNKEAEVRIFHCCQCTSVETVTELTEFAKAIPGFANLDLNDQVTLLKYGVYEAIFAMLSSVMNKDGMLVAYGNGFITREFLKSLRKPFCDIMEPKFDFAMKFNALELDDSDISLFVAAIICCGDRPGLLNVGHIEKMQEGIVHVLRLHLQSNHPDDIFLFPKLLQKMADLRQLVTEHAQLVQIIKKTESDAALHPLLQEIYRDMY
Chain of Cytochrome P450 3A4 (Homo sapiens) (P08684 whole entry, looked up): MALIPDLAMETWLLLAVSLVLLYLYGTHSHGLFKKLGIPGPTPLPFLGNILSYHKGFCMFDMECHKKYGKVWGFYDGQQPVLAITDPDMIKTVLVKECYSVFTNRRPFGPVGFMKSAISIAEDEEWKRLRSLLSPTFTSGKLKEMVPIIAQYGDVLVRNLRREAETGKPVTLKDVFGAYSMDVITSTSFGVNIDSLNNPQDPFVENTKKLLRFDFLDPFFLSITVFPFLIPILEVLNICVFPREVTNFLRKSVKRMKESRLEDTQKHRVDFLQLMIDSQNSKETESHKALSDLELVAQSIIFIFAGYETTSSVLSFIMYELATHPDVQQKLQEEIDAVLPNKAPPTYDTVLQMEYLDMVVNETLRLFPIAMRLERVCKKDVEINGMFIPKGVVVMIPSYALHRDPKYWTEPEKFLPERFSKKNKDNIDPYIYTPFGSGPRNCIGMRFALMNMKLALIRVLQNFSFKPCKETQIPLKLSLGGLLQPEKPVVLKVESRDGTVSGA

For `CC1=CCCC2C1(C)CCC(C)C2(C)CC/C(C)=C/C[n+]1cn(C)c2c(N)ncnc21` (centres undefined), the Potency [1] was 31.6 µM (active).

`CCCCCCCC(=O)Cl` showed a Potency [2] of over 92 µM, a Potency [3] of over 92 µM and a Potency [4] of over 92 µM. For the same compound, the Potency [5] was over 92 µM, the Potency [6] was “inactive” and the Potency [7] was “inactive”. For the same compound, the activity change, negative = cytotoxicity [8] was -1.44%, the outcome [9] was “inactive” and the outcome [10] was “inactive”. For the same compound, the outcome [11] was “inactive”, the outcome [12] was “inactive” and the outcome [13] was “inactive”. The outcome [14] was “inactive”, the outcome [15] was “inactive” and the outcome [16] was “inactive”. For the same compound, the caspase-3 activation [17] was 8.29%, the Potency [1] was “inactive” and the outcome [18] was “inactive”. The max response [19] was 1.85%.

With `ClC(Cl)=C(Cl)Cl` the Potency [2] was over 92 µM, the Potency [3] was over 92 µM and the Potency [4] was over 92 µM. For the same compound, the Potency [5] was over 92 µM, the Potency [6] was “inactive” and the Potency [7] was “inactive”. The activity change, negative = cytotoxicity [8] was -15.6% and -5.24%, the outcome [9] was “inactive” and the outcome [10] was “inactive”. For the same compound, the outcome [11] was “inactive”, the outcome [12] was “inactive” and the outcome [13] was “inactive”. The outcome [14] was “inactive”, the outcome [15] was “inactive” and the outcome [16] was “inactive”. For the same compound, the caspase-3 activation [17] was 1.99% and -8.12%, the Potency [1] was “inactive” and the outcome [18] was “inactive”. For the same compound, the max response [19] was -0.144% and -2.45%.

For `BrCCBr`, the Potency [2] was over 92 µM, the Potency [3] was over 92 µM and the Potency [4] was over 92 µM. The Potency [5] was over 92 µM, the Potency [6] was “inactive” and the Potency [7] was “inactive”. The activity change, negative = cytotoxicity [8] was -6.16%, the outcome [9] was “inactive” and the outcome [10] was “inactive”. For the same compound, the outcome [11] was “inactive”, the outcome [12] was “inactive” and the outcome [13] was “inactive”. The outcome [14] was “inactive”, the outcome [15] was “inactive” and the outcome [16] was “inactive”. For the same compound, the caspase-3 activation [17] was -15.1%, the Potency [1] was “inactive” and the outcome [18] was “inactive”. The max response [19] was -2.04% and -4.02%.

With `C[C@@]12CCC3C(CCC4=CC(=O)CC[C@]43C)C1CCC2O` (some centres undefined) the Potency [1] was “inactive”.

`C[N+](C)(C)Cc1ccccc1` gave a Potency [2] of over 92 µM, a Potency [3] of over 92 µM and a Potency [4] of over 92 µM. For the same compound, the Potency [5] was over 92 µM, the Potency [6] was “inactive” and the Potency [7] was “inactive”. For the same compound, the activity change, negative = cytotoxicity [8] was 0.397% [at 91.7 µM], the outcome [9] was “inactive” and the outcome [10] was “inactive”. The outcome [11] was “inactive”, the outcome [12] was “inactive” and the outcome [13] was “inactive”. For the same compound, the outcome [14] was “inactive”, the outcome [15] was “inactive” and the outcome [16] was “inactive”. The caspase-3 activation [17] was 4.55% [at 91.7 µM], the outcome [18] was “inactive” and the max response [19] was -5.46% and 0.269%.

Compound `O=C(Cl)C(Cl)(Cl)Cl` has a Potency [2] of over 92 µM, a Potency [3] of over 92 µM and a Potency [4] of over 92 µM. For the same compound, the Potency [5] was over 92 µM, the Potency [6] was “inactive” and the Potency [7] was “inactive”. The activity change, negative = cytotoxicity [8] was 0.33%, the outcome [9] was “inactive” and the outcome [10] was “inactive”. For the same compound, the outcome [11] was “inactive”, the outcome [12] was “inactive” and the outcome [13] was “inactive”. The outcome [14] was “inactive”, the outcome [15] was “inactive” and the outcome [16] was “inactive”. The caspase-3 activation [17] was -1.87%, the Potency [1] was “inactive” and the outcome [18] was “inactive”. It also gave a max response [19] of -1.02%.

`ClC(Cl)(Cl)c1ccccc1` gave a Potency [2] of over 92 µM, a Potency [3] of over 92 µM and a Potency [4] of over 92 µM. The Potency [5] was over 92 µM, the Potency [6] was “inactive” and the Potency [7] was “inactive”. The activity change, negative = cytotoxicity [8] was -4.93% and -2.74%, the outcome [9] was “inactive” and the outcome [10] was “inactive”. For the same compound, the outcome [11] was “inactive”, the outcome [12] was “inactive” and the outcome [13] was “inactive”. For the same compound, the outcome [14] was “inactive”, the outcome [15] was “inactive” and the outcome [16] was “inactive”. The caspase-3 activation [17] was -4.62% and -2.75%, the Potency [1] was “inactive” and the outcome [18] was “inactive”. The max response [19] was -2.9% and -5.05%.

`Clc1nc(Cl)nc(Cl)n1` showed a Potency [2] of over 92 µM, a Potency [3] of over 92 µM and a Potency [4] of over 92 µM. The Potency [5] was over 92 µM, the Potency [6] was “inactive” and the viability change, negative = cytotoxic [7] was -96.5% (active). For the same compound, the activity change, negative = cytotoxicity [8] was -4.88%, the outcome [9] was “inactive” and the outcome [10] was “inactive”. For the same compound, the outcome [11] was “inactive”, the outcome [12] was “inactive” and the outcome [13] was “inactive”. The outcome [14] was “inactive”, the outcome [15] was “inactive” and the outcome [16] was “inactive”. For the same compound, the caspase-3 activation [17] was 1.34%, the Potency [1] was “inactive” and the outcome [18] was “inactive”. For the same compound, the max response [19] was -5.93% and -1.12%.
